Screening results deposited in PubChem by Sanford-Burnham Center for Chemical Genomics.
SENP8 block-1: blocks human SENP8 cleavage of Nedd8 substrate; 0.64% of 360,000 active; inhibition, % at 20 µM; Q96LD8; recombinant SENP8, Nedd8 substrate fluorescence; in the data active = inhibition mostly above about 40%, no sharp cut-off; inactive = mostly below about 27%
Target sequence (Q96LD8 whole entry, looked up): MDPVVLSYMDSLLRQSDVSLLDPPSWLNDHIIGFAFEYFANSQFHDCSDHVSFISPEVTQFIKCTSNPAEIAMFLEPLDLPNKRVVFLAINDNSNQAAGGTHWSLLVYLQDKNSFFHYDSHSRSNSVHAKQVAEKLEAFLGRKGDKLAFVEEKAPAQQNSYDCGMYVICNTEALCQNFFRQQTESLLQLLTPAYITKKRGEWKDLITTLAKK
SENP6 inh: SENP6 protease inhibition; AID 2599; Q9GZR1; inhibition, % at 10 µM; 1.8% of 330,000 active; Recombinant SENP6 catalytic domain, aminoluciferin luminescence;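 active = inhibition above about 50% at the single tested dose, limit read from the data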;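 also: plate controls were DMSO wells with enzyme for no effect and DMSO wells lacking enzyme for full effect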
Target sequence (Q9GZR1 628-1112 limits assumed): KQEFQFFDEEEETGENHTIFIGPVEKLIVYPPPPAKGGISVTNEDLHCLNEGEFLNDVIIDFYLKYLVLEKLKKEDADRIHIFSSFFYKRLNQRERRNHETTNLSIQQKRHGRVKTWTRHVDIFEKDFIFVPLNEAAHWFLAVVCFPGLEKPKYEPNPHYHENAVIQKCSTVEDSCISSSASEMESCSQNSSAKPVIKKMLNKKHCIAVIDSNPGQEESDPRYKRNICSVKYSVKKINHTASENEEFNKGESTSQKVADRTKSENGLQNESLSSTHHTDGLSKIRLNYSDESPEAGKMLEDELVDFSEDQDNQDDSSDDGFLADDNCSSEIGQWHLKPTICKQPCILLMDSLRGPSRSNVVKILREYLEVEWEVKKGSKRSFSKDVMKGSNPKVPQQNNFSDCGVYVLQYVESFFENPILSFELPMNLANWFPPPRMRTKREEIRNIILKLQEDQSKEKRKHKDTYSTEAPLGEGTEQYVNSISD
PPC-1+TRAIL kill: compounds killing PPC-1 cancer cells with TRAIL present (potentiator screen, no TRAIL-free arm); PPC-1 cells + TRAIL, ATPLite viability luminescence; cell killing (% activity), % at 4 µM or 5 µM; 0.41% of 220,000 active; AID 1443;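 active = cell killing above 50% in the first pass at 4 µM, then a duplicate retest at 5 µM averaging 50% or more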;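 also: plate controls were cells with TRAIL plus DMSO for no effect and medium-only wells lacking cells for full effect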
SENP8 block-2: SENP8 protease inhibition; Q96LD8; AID 2540; 1.2% of 330,000 active; purified SENP8, Z-RLRGG-aminoluciferin cleavage, luminescence; inhibition, % at 10 µM; in the data active = inhibition above about 50%
C8 TRAIL sens: sensitizes caspase-8 expressing cells to TRAIL; NB7+C8 cells + TRAIL, ATPlite viability luminescence; AID 624354; 1% of 360,000 active; inhibition (viability loss, TRAIL sensitization), % at 10 µM;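 active = compounds causing at least 50% loss of cell viability in the single-dose screen, relative to plate controls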
SENP7 block: SENP7 protease inhibition. recombinant SENP7, Z-RLRGG-aminoluciferin luminescence, 40 min. Q9BQF6. AID 434973. 1.5% of 330,000 active. inhibition, % at 5 µM;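 active = inhibition above about 50% at the single test dose, limit read from the data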;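 also: plate controls were DMSO with enzyme for no effect and no enzyme buffer wells for full effect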
PPC1 cytotox: kills PPC-1 cells. shares compounds with PPC-1+TRAIL kill. PPC-1 viability, ATPlite luminescence, overnight. cytotoxicity, % at 5 µM. 50% of 1,200 active;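 active = reconfirmed compounds whose average cytotoxicity reaches 50% or more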;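 also: 0% = DMSO-treated cells and 100% = wells holding medium but no cells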
* = called active by the depositor; . = no result given. Hits are enriched below; roughly 3% of the tested compounds scored in any of these assays.

SMILES | SENP8 block-1 | SENP6 inh | PPC-1+TRAIL kill | SENP8 block-2 | C8 TRAIL sens | SENP7 block | PPC1 cytotox
Cc1ccc2[nH]c(-c3ccccc3)cc(=O)c2c1 | -100.6 | 2.6 | 69.0* | 8.2 | 52.5* | 8.5 | 67.7*
CC(C)CCNC(=O)c1cn(CC(C)C)c(=O)c2c1c1ccccc1n2C | -300.8 | -16.0 | . | -8.5 | -24.4 | -9.6 | .
COc1ccc(-c2nc3ccccc3s2)cc1NC(C)=O | -445.1 | -29.2 | 49.3 | -4.7 | 30.5 | -7.8 | .
CCCCn1c(SCC(=O)NCc2ccc3c(c2)OCO3)nnc1C(CC)N(C)C (configuration not stated) | 8.3 | -10.9 | . | 11.6 | -10.0 | -0.4 | .
N#C/C(=C/C1=C(N2CCOCC2)C(=C/c2cccc([N+](=O)[O-])c2)/CC1)C(=O)Nc1ccccc1F | 36.0 | . | . | . | 12.8 | . | .
Clc1ccccc1C=NNc1ccccn1 | 9.4 | . | . | . | 11.8 | . | .
Cc1ccc2nc(-c3ccc(NC(=S)NC(=O)CC(C)C)cc3)sc2c1 | -295.7 | 4.9 | -14.1 | 4.2 | 9.0 | 6.2 | .
Cc1onc(-c2ccccc2)c1C(=O)Nc1ncc([N+](=O)[O-])s1 | 17.5 | 1.9 | . | 10.0 | 23.8 | -1.6 | .
CCN(C(=O)c1ccc(NC(=O)C2CCCCC2C(=O)O)cc1)c1ccccc1 (configuration not stated) | 8.2 | . | . | . | -7.4 | . | .
Cc1cc2nc3ccc(=[N+](C)C)cc-3sc2cc1N | 57.1* | . | 71.5* | . | 51.2* | . | 71.9*
CCOC(=O)c1nn(-c2ccc3c(c2)CCN3C(C)=O)cc1O | -323.0 | -18.4 | 41.4 | -7.1 | 62.1* | -4.4 | 45.7
O=C(NCc1ccccn1)c1cc(-c2ccc(-c3ccccc3)cc2)nc2ccccc12 | -397.7 | 21.8 | 61.5* | 7.8 | 82.2* | -0.8 | 60.9*
O=C(CC1C(=O)NCCN1Cc1c(F)cccc1Cl)NCCCN1CCCC1=O (configuration not stated) | -5.1 | 0.6 | . | 0.8 | -8.8 | -1.9 | .
CCOC(=O)c1cccc(NC(=O)CC2Oc3ccccc3NC2=O)c1 (configuration not stated) | 18.6 | 7.9 | . | 3.9 | -4.9 | 2.3 | .
COc1ccc(CNc2nc3ccccc3n2C(C)C)c(O)c1 | 34.6 | 10.3 | . | -1.4 | 1.4 | 3.0 | .
O=C(Nc1ccc(N2CCOCC2)cc1)c1cnsn1 | 22.4 | 43.8 | 73.1* | 10.1 | 70.9* | 29.9 | 71.0*
O=C(CCl)N=c1sccn1Cc1ccc(Cl)cc1Cl | 8.1 | -15.8 | 98.3* | -5.2 | 97.4* | -4.4 | 96.0*
CN1CCCC(C)(C(=O)Nc2ccc(-n3cccc3)cc2)C1 (configuration not stated) | 8.4 | . | . | . | 6.4 | . | .
C[C@@H]1CCCCO[C@H](CN(C)S(=O)(=O)c2cn(C)cn2)[C@@H](C)CN([C@H](C)CO)C(=O)c2cc(NC(=O)c3ccncc3)ccc2O1 | 3.2 | . | . | . | 3.1 | . | .
O=C(Nc1ccc(F)cc1)c1nn(-c2ccccc2)c(=O)cc1Cl | 10.7 | . | 5.2 | . | -11.5 | . | 0.4
CC(C)=CCN1CCN(Cc2ccc(Sc3nncn3C)o2)CC1CCO (configuration not stated) | 10.2 | -0.6 | 11.6 | -3.8 | -2.0 | 3.3 | .
O=C(Nc1ccc([N+](=O)[O-])cc1)C(=O)Nc1cccc(C(=O)O)c1 | 4.8 | 99.3* | 74.8* | 96.6* | 85.9* | 98.9* | 69.8*
O=C1C(=O)N(Cc2ccccc2)C(=O)N1CCN1C(=O)c2ccccc2C1=O | 9.1 | -39.2 | -2.5 | -11.0 | 1.0 | -9.4 | .
COc1ccc(NC(=O)/C(C#N)=C/c2ccc(Sc3nncn3C)c([N+](=O)[O-])c2)cc1 | 0.7 | -15.6 | 8.6 | -6.7 | -2.8 | -6.0 | .
CCN(CC)C(=O)CN(c1ccc(F)c(Cl)c1)S(C)(=O)=O | 16.4 | -15.3 | -0.8 | -3.1 | -9.0 | 1.5 | 12.3
SMILES | SENP8 block-1 | SENP6 inh | PPC-1+TRAIL kill | SENP8 block-2 | C8 TRAIL sens | SENP7 block | PPC1 cytotox
COc1cc(C(=O)NCC(C)(C)CNC(=O)c2cc(OC)c(OC)c(OC)c2)cc(OC)c1OC | 6.6 | 6.7 | . | 4.5 | -8.9 | -3.2 | .
CC/C(=N\NC(=O)c1ccc(N2CCCC2=O)cc1)c1ccccc1 | 10.0 | 4.5 | . | -1.7 | 0.4 | 9.1 | .
COc1cc(/C=C(/C(=O)c2cccs2)c2nc3ccccc3[nH]2)cc(OC)c1O | 7.3 | 8.3 | 22.1 | 3.4 | 37.5 | 4.3 | 34.1
CCc1ccccc1N(CC(=O)Nc1cccc(N(C)S(C)(=O)=O)c1)S(C)(=O)=O | 5.0 | -3.0 | 8.6 | -8.5 | 1.0 | -8.8 | 17.5
Cc1ccc(C(=O)Nc2nc(=O)n(C)s2)cc1 | 6.5 | 49.4 | 31.2 | 6.4 | 53.1* | 38.5 | 37.4
c1cncc(-c2nc(-c3cccs3)cs2)c1 | -69.4 | -2.8 | 0.0 | -7.2 | -10.3 | -0.9 | .
O=C(Nc1nnc(SCC(=O)N2CCOCC2)s1)c1ccccc1Cl | 11.7 | 2.2 | 58.3* | 0.2 | 69.2* | -1.0 | 55.9*
CCNC(=O)CN(c1ccccc1)S(=O)(=O)c1ccc(Cl)cc1 | 20.7 | -11.1 | -4.5 | 7.7 | -3.6 | -2.9 | 0.6
O=C(OCC(=O)N1CCN(c2ccc(F)cc2)CC1)c1cnc2ccccc2n1 | 1.2 | -8.8 | . | -2.3 | -0.6 | 9.9 | .
CCC(=O)Nc1sccc1C(=O)OC | 15.5 | -3.0 | -3.5 | 10.9 | 8.5 | -8.0 | -1.4
CC(C)Oc1cccc(C(=O)Nc2ccc(CN3CCOCC3)cc2)c1 | 10.0 | -11.6 | 27.2 | -0.7 | 8.6 | 6.0 | .
Cc1ccc(S(=O)(=O)Nc2ccc(NC(=O)Nc3cccc(C(F)(F)F)c3)cc2)cc1 | 8.4 | -9.7 | -1.1 | -9.0 | -4.8 | -2.9 | .
COC(=O)c1ccc(OCC(=O)c2ccc(O)cc2O)cc1 | 3.6 | 24.5 | 37.2 | 6.6 | 35.0 | 21.1 | 35.5
CCCOc1ccc(C(=O)C(c2ccccc2)N2CCOCC2)cc1 (configuration not stated) | 8.1 | -0.2 | 0.2 | -2.7 | -11.4 | -0.2 | 14.0
CCc1ccc(-c2cc(C(=O)Nn3cnnc3)c3ccccc3n2)cc1 | -22.3 | 27.4 | 97.0* | 16.8 | 93.4* | 24.9 | 97.0*
COc1ccc(CCNC2CC(=O)N(N(C)C)C2=O)cc1OC (configuration not stated) | 2.9 | 14.1 | 8.3 | 0.3 | -3.0 | 4.8 | .
O=c1c2c(-c3ccccc3)csc2nc2c3ccccc3c(NCCN3CCOCC3)nn12 | -470.3 | . | -6.0 | . | 72.4* | . | 6.0
Clc1ccccc1CSc1nncn1NC/C=C/c1ccccc1 | 8.3 | -23.7 | 1.8 | -12.3 | 0.2 | -5.1 | .
Cc1c(NC(=O)c2cc(-n3cnnc3)ccc2Cl)cccc1-c1nc2ccccc2s1 | 1.9 | -4.9 | 61.1* | 2.0 | 77.6* | 0.9 | 57.6*
Cc1ccc(S(=O)(=O)Oc2ccccc2/C=N/N=C(N)N)cc1 | 18.0 | 15.9 | 31.8 | 3.0 | -3.5 | 6.6 | .
O=C(NCc1ccccc1)NC(=O)c1ccc(Cl)cc1 | 12.3 | 0.2 | . | -2.4 | 19.8 | 6.5 | .
